For test [1], the system named is Wnt5a (protein binding on small-molecule microarray). Put plainly: Wnt5a binders on small-molecule microarray, primary screen, biophysical, 635/667 nm fluorescence (AID 1142).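 Further: fluorescence read at 667 nm with signal to noise per printed feature.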 The conditions noted are these: 635 nm fluorescence, higher = more signal.
Test [2] in a line: cell viability in Huh7 cells, primary screen, cytotoxicity control for HCV replication inhibitor project, CellTiter-Glo luminescence, basal, 48 h (AID 1143).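 Further: Huh7 hepatoma cells carrying a hepatitis C replication reporter with no stimulus; test concentration not given here.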 As to conditions: Huh7 HCV replicon, higher = more signal, called active from +8 up or from −8 down. On the technique in general: ATP-based viability assays read luminescence as a measure of living cells.
A short description of test [3]: P. aeruginosa biofilm formation inhibitors, primary screen, PAO1 strain, BacTiter-Glo luminescence, LB-PBS (AID 1144). The conditions noted are these: 12 h, higher = more signal.
Test [4] is described as follows: CREB reporter modulators without forskolin, primary screen, cell-based, PC12, CRE-LacZ reporter, unstimulated (AID 1145). The conditions noted are these: no forskolin, luminescence, 4.5 h, higher = more signal, called active from +8 up or from −8 down.
Test [5] is described as follows: CREB reporter modulators under forskolin, primary screen, cell-based, PC12, CRE-LacZ reporter, forskolin-stimulated (AID 1146).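 Further: PC12 cells with 6xCRE LacZ reporter stimulated by forskolin 10 µM; beta-galactosidase reporter signal reflecting CREB driven transcription.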 As to conditions: luminescence, 4.5 h, higher = more signal, called active from +8 up or from −8 down.
Test [6] addresses Streptavidin (Streptomyces avidinii) (UniProt P22629). Put plainly: streptavidin binders on small-molecule microarray, primary screen, artefact control for SMM compound annotation, biophysical, 635/667 nm fluorescence (AID 1147).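 Further: signal reflects streptavidin binding to arrayed compounds as a control protein.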 The conditions noted are these: streptavidin binding, higher = more signal.
The nature of test [7]: small-molecule binders of probe aInhba, primary screen, biochemical, small-molecule microarray, 635/667 nm fluorescence (AID 1148).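 Further: score merges 667nm spot fluorescence with signal-to-noise for antibody binding to printed compounds.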 The conditions noted are these: higher = more signal.
In test [8] the target is Torsin-1A (Homo sapiens) (UniProt O14656). Put plainly: torsin A binders from cell lysate, primary screen, small-molecule microarray, wild-type, 635/667 nm (AID 1149). As to conditions: COS7 hTOR1A-WT lysate, 635 nm fluorescence, higher = more signal.
Sequence of Torsin-1A (Homo sapiens) (O14656 whole entry, looked up): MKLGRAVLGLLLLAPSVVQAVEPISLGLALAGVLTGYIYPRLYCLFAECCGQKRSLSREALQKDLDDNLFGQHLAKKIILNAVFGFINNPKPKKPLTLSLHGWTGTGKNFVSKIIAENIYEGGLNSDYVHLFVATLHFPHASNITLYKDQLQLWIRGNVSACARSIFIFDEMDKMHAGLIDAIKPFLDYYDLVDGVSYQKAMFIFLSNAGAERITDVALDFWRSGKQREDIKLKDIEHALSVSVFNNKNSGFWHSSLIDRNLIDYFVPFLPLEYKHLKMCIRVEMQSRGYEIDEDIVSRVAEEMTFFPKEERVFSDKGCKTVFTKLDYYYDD
Test [9] shares this target. Put plainly: small-molecule binders of mutant TOR1A in lysate, primary screen, cell lysate, small-molecule microarray, COS7 lysate, 635/667 nm fluorescence (AID 1150).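 Further: score pools 667 nm emission and signal to noise measuring lysate protein binding.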 As to conditions: COS7 hTOR1A mutant lysate, 635 nm fluorescence, higher = more signal.
Test [10] has as its system Sonic hedgehog protein (Shh). Put plainly: small-molecule binders of Shh protein, primary screen, biochemical, small-molecule microarray, 635/667 nm fluorescence (AID 1151).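 Further: Shh protein binding to compounds spotted on small-molecule microarray slides; score combines spot fluorescence intensity with signal-to-noise across triplicate slides.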 As to conditions: small-molecule microarray binding, 635 nm fluorescence; higher = more signal.
Test [11] can be described thus: E. coli DRC41 culture turbidity changes, primary screen, E. coli filamentation inducer project, strain DRC41, OD650, 48 h (AID 1152).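 Further: E. coli MC1000 strain DRC41 lacking acrAB efflux pump and sulA.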 The conditions noted are these: E. coli DRC41 (acrAB sulA), higher = more signal, called active from +8 up or from −8 down.
Test [12] in a line: small-molecule binders of probe aLefty1, primary screen, biochemical, small-molecule microarray, 635/667 nm fluorescence (AID 1153).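 Further: score merges spot fluorescence with signal-to-noise ratio from the scanned slide images.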 As to conditions: higher = more signal.
Test [13] is described as follows: PSAC antagonists in infected red cells, primary screen, cell-based, P. falciparum Indochina, OD700, 1 h (AID 1154). The conditions noted are these: P. falciparum Indochina infected RBC osmotic lysis, higher = more signal, called active from +8 up or from −8 down.
The nature of test [14]: PSAC antagonists in infected red cells, primary screen, cell-based, P. falciparum Indochina, OD700, 2 h (AID 1155).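 Further: lysis reports solute entry through the parasite surface anion channel PSAC; channel blockers reduce lysis of infected cells.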 As to conditions: P. falciparum Indochina infected erythrocytes, osmotic lysis OD700; higher = more signal, called active from +8 up or from −8 down.
Test [15] is described as follows: osmotic lysis modulators in infected erythrocytes, primary screen, PSAC antagonist project, cell-based, P. falciparum Indochina, OD700, 3 h (AID 1156). As to conditions: higher = more signal, called active from +8 up or from −8 down.
A short description of test [16]: PSAC antagonists in infected red cells, primary screen, cell-based, P. falciparum Indochina, OD700, 18 h (AID 1157). As to conditions: P. falciparum Indochina infected erythrocytes, osmotic lysis OD700, 18 h; higher = more signal, called active from +8 up or from −8 down.
The nature of test [17]: modulators of S6 phosphorylation in cells, primary screen, cell-based, A549, cytoblot, luminescence, serum-stimulated (AID 1158).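 Further: serum-stimulated A549 lung adenocarcinoma cells; signal is phosphorylated S6 detected by cytoblot immunostaining with HRP secondary.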 As to conditions: A549 phospho-S6 cytoblot, 5 h, higher = more signal.
Test [18] concerns the target NADPH oxidase 2 (Homo sapiens) (UniProt P04839). Put plainly: NOX2-dependent H2O2 signal modulators, primary screen, NOX inhibitor project, cell-based, HEK293-NOX2, PMA-stimulated, Amplex Red fluorescence (AID 1159). Further: test concentration not given here. The conditions noted are these: 45 min, higher = more signal, called active from +8 up or from −8 down.
Test [19] has as its target NADPH oxidase 4 (Homo sapiens) (UniProt Q9NPH5). Put plainly: NOX4-dependent H2O2 signal modulators, primary screen, NOX inhibitor project, cell-based, HEK293-NOX4, tetracycline-induced, Amplex Red fluorescence (AID 1160). The conditions noted are these: 45 min, higher = more signal, called active from +8 up or from −8 down.
The target of test [20] is NADPH oxidase 5 (Homo sapiens) (UniProt Q96PH1). Put plainly: NOX5-dependent H2O2 signal modulators, primary screen, NOX inhibitor project, cell-based, HEK293-NOX5, Amplex Red fluorescence (AID 1161). The conditions noted are these: HEK293-NOX5, ionomycin, 45 min, higher = more signal.
Sequence of NADPH oxidase 5 (Homo sapiens) (Q96PH1 whole entry, looked up): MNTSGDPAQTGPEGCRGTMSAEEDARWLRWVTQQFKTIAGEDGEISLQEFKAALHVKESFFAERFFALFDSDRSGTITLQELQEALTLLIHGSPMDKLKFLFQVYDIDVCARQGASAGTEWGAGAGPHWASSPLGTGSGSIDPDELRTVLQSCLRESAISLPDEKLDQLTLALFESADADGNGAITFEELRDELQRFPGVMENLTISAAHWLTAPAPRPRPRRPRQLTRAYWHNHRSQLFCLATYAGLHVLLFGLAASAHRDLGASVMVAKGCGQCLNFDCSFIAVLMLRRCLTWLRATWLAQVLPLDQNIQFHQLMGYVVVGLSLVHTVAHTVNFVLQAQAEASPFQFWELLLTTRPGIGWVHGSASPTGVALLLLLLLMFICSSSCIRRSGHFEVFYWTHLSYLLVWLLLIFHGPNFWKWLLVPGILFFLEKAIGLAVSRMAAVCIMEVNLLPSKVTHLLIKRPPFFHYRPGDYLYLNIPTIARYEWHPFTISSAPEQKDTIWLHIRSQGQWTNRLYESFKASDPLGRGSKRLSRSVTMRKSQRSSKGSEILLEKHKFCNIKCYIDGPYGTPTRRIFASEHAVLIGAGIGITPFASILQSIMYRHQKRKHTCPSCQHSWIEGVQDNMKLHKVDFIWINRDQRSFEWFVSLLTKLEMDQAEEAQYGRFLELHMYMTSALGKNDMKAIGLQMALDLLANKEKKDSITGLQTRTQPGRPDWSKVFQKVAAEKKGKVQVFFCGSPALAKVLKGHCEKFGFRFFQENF

Composite z-score and z-score data for eight molecules are collected here from PubChem BioAssay.

Active and inactive are the calls of the source. Unless noted, how the calls were made is not given here.

Sequence of NADPH oxidase 4 (Homo sapiens) (Q9NPH5 whole entry, looked up): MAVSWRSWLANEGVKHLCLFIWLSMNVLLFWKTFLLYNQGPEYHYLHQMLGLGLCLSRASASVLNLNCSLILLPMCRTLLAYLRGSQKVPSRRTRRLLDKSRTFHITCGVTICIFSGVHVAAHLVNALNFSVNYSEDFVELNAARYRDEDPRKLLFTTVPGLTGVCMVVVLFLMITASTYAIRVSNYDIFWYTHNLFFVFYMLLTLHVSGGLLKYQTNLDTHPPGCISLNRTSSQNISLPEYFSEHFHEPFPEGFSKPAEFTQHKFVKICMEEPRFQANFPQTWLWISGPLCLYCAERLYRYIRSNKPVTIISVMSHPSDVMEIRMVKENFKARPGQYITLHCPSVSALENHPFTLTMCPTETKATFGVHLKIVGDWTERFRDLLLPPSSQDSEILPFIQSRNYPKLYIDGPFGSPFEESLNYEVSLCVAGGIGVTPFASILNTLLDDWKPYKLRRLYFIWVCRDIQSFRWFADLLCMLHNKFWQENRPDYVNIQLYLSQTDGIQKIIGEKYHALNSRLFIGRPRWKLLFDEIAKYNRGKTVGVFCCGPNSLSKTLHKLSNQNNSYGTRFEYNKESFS
Sequence of NADPH oxidase 2 (Homo sapiens) (P04839 whole entry, looked up): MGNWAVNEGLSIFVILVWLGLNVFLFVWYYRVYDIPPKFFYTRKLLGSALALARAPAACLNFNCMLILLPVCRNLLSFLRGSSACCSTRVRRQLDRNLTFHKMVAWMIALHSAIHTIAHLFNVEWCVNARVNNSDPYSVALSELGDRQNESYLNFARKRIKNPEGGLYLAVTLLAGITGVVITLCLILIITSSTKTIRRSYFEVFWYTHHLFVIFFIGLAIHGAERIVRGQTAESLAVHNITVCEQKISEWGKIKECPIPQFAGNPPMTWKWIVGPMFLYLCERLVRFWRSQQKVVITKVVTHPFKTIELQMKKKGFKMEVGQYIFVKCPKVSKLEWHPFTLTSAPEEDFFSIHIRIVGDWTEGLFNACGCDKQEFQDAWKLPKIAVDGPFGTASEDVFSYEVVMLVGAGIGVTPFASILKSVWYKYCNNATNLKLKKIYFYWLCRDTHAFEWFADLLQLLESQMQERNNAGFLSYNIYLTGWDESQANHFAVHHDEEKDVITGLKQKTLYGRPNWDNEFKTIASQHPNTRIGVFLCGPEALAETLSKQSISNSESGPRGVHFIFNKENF
Sequence of Streptavidin (Streptomyces avidinii) (P22629 whole entry, looked up): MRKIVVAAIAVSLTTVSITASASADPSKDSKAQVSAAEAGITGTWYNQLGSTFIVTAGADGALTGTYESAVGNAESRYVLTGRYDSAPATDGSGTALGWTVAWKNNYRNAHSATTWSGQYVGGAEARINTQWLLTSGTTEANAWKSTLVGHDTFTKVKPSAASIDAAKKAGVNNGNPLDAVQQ

Turning to `CC(C)NC(=O)[C@@]1(c2ccc([N+](=O)[O-])cc2)CC(=O)N(CC23CC4CC(CC(C4)C2)C3)[C@@H]1c1ccc(CO)cc1`, the composite z-score was 0.821 in test [1]; 0.771 in test [6]; 1.19 in [7]; 1.17 in test [8]; 1.36 in [9]; 1.95 in [10]. This molecule also displayed a composite z-score in test [12] of 1.56. Further, the z-score in test [2] was -4.42 (inactive); in [3], -0.336 (inactive); in [4], 0.362 (inactive); in [5], 0.795 (inactive); in test [11], -0.323 (inactive); in [13] it was 2.3 (inactive). For the same molecule, the z-score in [14] was 0.814 (inactive); in test [15] it was 1.86 (inactive); in [16], 0.204 (inactive); in test [17] it was -0.248; in test [18], -0.108 (inactive); in [19], -1.02 (inactive). This molecule registered a z-score in [20] of -0.0647.

Turning to `C=CCOC(=O)[C@@H]1[C@H]2C(=O)O[C@H](c3ccccc3)[C@H](c3ccccc3)N2[C@H](c2ccc(OCCOC(=O)[C@H]3C[C@H]4C(=O)N[C@@H](CCCCN(C)C)C(=O)N4[C@H]3c3ccc(O)cc3)cc2)[C@@]12C(=O)Nc1ccc(I)cc12`, the composite z-score was found to be 0.374 in [1]; 0.433 in test [6]; 0.0895 in test [7]; 1.18 in test [8]; 0.9 in test [9]; 1.98 in [10]. The same molecule returned a composite z-score in test [12] of 0.0313. For the same molecule, the z-score is -1.29 (inactive) in test [2]; -0.852 (inactive) in test [3]; -0.118 (inactive) in test [4]; 2.13 (inactive) in test [5]; -1.09 (inactive) in test [11]; -0.202 (inactive) in test [13]. Further, the z-score is 0.422 (inactive) in test [14]; 3.69 (inactive) in test [15]; -0.116 (inactive) in [16]; -1.34 in test [17]; 1.6 (inactive) in [18]; 0.182 (inactive) in test [19]. In [20], this molecule returned a z-score of 0.946.

Take `CN(C)CCCCNC(=O)[C@H]1C[C@H]2C(=O)NCC(=O)N2[C@H]1c1ccc(O)cc1`: the composite z-score in test [1] was -0.311; in [6] it was -0.761; in test [7], -0.344; in test [8], -0.0276; in test [9] it was 1.07; in test [10] it was 1.57. The same molecule gave a composite z-score in [12] of -0.417. Further, the z-score in test [2] was 0.153 (inactive); in [3], 0.0384 (inactive); in [4], -0.943 (inactive); in test [5], -0.489 (inactive); in [11] it was 0.327 (inactive); in [13] it was 2.9 (inactive). The z-score in test [14] is 0.552 (inactive); in [15] it was 0.447 (inactive); in [16] it was 0.3 (inactive); in test [17], -0.468; in test [18] it was 1.06 (inactive); in test [19] it was 1.09 (inactive). The molecule further gave a z-score in [20] of 1.18.

Regarding `CC1CC/C=C\[C@H]2OC34C=CCN(CCN5CCOCC5)C(=O)[C@H]3N(CCCO)C(=O)[C@@H]4C2C(=O)O1` (stereo not given in full), the composite z-score in test [1] is -0.239; in test [6] it was -0.601; in [7], -0.154; in [8], -0.0243; in [9] it was 0.0876; in test [10], 0.624. In [12], this molecule returned a composite z-score of -0.0518. Also, the z-score in test [2] was 0.0123 (inactive); in [3], 1.13 (inactive); in test [4], -0.887 (inactive); in [5] it was -0.0703 (inactive); in test [11] it was -0.576 (inactive); in test [13], 0.811 (inactive). The z-score in test [14] is 0.354 (inactive); in test [15] it was -0.513 (inactive); in test [16] it was 0.136 (inactive); in test [17], 1.38; in test [18] it was 0.638 (inactive); in test [19], -1.71 (inactive). Further, the z-score in [20] was found to be 0.947.

Take `CCCC[C@H]1C[C@@H]1[C@@H]1N(C(C)=O)[C@H](c2cccc(OC)c2)CC12CC2`: the composite z-score is -0.0718 in test [1]; 0.361 in test [6]; 0.0111 in test [7]; -0.53 in test [8]; 0.0852 in test [9]; -0.784 in test [10]. Further, the composite z-score in test [12] worked out at 0.416. Also, the z-score in [2] is -0.338 (inactive); in [3], 0.824 (inactive); in [4], 0.583 (inactive); in [5], -0.0157 (inactive); in test [11], -1.17 (inactive); in test [13], 3.6 (inactive). Besides, the z-score in test [14] is 0.984 (inactive); in test [15], 1.1 (inactive); in test [16], 0.692 (inactive); in [17] it was -0.168; in test [18] it was -0.927 (inactive); in [19], 0.998 (inactive). In test [20], this molecule yielded a z-score of -2.9.

In the case of `COCCOC(=O)N1C(=O)[C@@]2(c3cc(C#CCNC(N)=O)ccc31)[C@H](C(=O)Nc1nc3ccccc3s1)[C@H]1C(=O)O[C@H](c3ccccc3)[C@H](c3ccccc3)N1[C@@H]2c1ccccc1OCCO`, the composite z-score in test [1] came out at 0.553; in test [6], 0.158; in test [7] it was 0.152; in [8], 0.508; in test [9], 0.0351; in test [10], 1.82. The molecule further gave a composite z-score in [12] of 0.646. The z-score in test [2] is -2.11 (inactive); in test [3], -0.264 (inactive); in test [4], -0.465 (inactive); in test [5], -0.154 (inactive); in test [11], 1.14 (inactive); in test [13] it was 2.15 (inactive). Also, the z-score in test [14] is 0.215 (inactive); in [15], 0.483 (inactive); in test [16] it was -1.08 (inactive); in test [17] it was 2.18; in test [18], 1.41 (inactive); in test [19], 0.695 (inactive). For the same molecule, the z-score in test [20] was determined as 0.934.

`CN1C(=O)C2C=CC(C(O)c3ccc(-c4ccccc4)s3)N(NC(=O)OC(C)(C)C)C2C1=O` (stereo not given): the composite z-score was -0.423 in [1]; 1.38 in [6]; 0.0069 in test [7]; -0.043 in test [8]; 0.564 in [9]; 0.0221 in [10]. In addition, the composite z-score in test [12] was determined as 0.335. In addition, the z-score in [2] is 0.531 (inactive); in test [3], 0.146 (inactive); in [4] it was 0.436 (inactive); in test [5], -0.0651 (inactive); in test [11], -0.898 (inactive); in [13], 0.976 (inactive). Further, the z-score in test [14] was 0.524 (inactive); in [15], -0.254 (inactive); in [16], 0.998 (inactive); in test [17], -1.06; in [18] it was -0.0373 (inactive); in test [19], -1.58 (inactive). In [20], this molecule displayed a z-score of -0.722.

Take `CC(C)C[C@@H]1NC(=O)[C@@H]2C[C@H](C(=O)NCCCCCCNC(=O)CS)[C@H](c3cccc(OCCO)c3)N2C1=O`: the composite z-score in [1] was 0.971; in [6], 1.22; in test [7] it was 0.159; in test [8], 1.15; in test [9], 1.18; in test [10] it was 2.38. For the same molecule, the composite z-score in [12] stood at 0.196. For the same molecule, the z-score was 0.0734 (inactive) in test [2]; -0.253 (inactive) in test [3]; 0.688 (inactive) in [4]; 0.0025 (inactive) in [5]; -1.05 (inactive) in [11]; 7.13 (inactive) in test [13]. Further, the z-score is 1.57 (inactive) in test [14]; 1.01 (inactive) in [15]; 0.792 (inactive) in test [16]; -0.485 in [17]; 1.56 (inactive) in [18]; 0.427 (inactive) in test [19]. The molecule further displayed a z-score in test [20] of -0.196.
